Data from PubChem BioAssay AID624138 (Broad Institute, 2012).
The campaign covered roughly 17,000 compounds. About 35 (0.2%) were called active. This is one part of a sample in which actives are shown more often than they occur.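 Rule for the calls: active = compounds whose four printed spots each show fluorescence over background unusually high for their array block, chance value under 7%; inactive = the rest.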

Molecular target: Signal transducer and activator of transcription 3 (Homo sapiens) (UniProt P40763)
Sequence (P40763 whole entry, looked up): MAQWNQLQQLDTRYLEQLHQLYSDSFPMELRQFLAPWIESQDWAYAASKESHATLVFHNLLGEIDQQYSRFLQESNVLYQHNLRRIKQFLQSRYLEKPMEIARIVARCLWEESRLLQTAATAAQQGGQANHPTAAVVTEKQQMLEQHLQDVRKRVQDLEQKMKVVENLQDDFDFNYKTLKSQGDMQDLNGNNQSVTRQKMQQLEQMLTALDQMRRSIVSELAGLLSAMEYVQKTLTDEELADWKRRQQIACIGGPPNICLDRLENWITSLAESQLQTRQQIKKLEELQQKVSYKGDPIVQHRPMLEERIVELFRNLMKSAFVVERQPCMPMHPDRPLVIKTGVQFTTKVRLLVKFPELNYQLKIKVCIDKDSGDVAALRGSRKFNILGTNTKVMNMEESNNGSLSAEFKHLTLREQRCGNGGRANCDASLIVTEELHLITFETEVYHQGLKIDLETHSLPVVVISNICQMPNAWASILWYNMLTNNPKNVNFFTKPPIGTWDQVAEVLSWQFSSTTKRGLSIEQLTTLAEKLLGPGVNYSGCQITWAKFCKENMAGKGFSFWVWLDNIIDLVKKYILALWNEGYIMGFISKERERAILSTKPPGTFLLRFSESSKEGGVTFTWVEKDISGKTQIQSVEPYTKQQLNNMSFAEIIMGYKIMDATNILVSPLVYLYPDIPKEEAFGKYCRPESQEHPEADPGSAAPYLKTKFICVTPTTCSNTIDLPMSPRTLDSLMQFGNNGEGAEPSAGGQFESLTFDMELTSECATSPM
Test: STAT3 binders, primary screen, biochemical, small molecule microarray, single point, set 2 (AID 624138)
Conditions: His-STAT3 binding, anti-His fluorescence

outcome, inactive:
C[C@@H]1CCCCO[C@@H](CN(C)Cc2ccc(Cl)c(Cl)c2)[C@@H](C)CN([C@@H](C)CO)C(=O)c2cc(NS(C)(=O)=O)ccc2O1
COc1ccc(C#Cc2ccc3c(c2)[C@]2(C(=O)N3)[C@H](c3ccccc3OCCO)N3[C@H](c4ccccc4)[C@H](c4ccccc4)OC(=O)[C@H]3[C@@H]2C(=O)N2CCCCCCC2)cc1
COc1ccc(CCNc2nc(C)cc(C)n2)cc1OC
C[C@@H]1CN([C@H](C)CO)C(=O)c2cc(NC(=O)Nc3ccccc3)ccc2O[C@@H](C)CCCCO[C@@H]1CN(C)S(=O)(=O)c1ccc(F)cc1
CC[C@@H]1Cc2cc(O)ccc2C2=C1c1ccc(O)cc1C[C@H]2CC
COc1ccc(CN(C)C[C@H]2Oc3c(NC(=O)c4ccncc4)cccc3C(=O)N([C@H](C)CO)C[C@@H]2C)cc1
C[C@@H]1CN([C@H](C)CO)C(=O)Cc2cc(NC(=O)CCN3CCOCC3)ccc2O[C@H]1CN(C)Cc1ccncc1
C[C@@H]1CCCCO[C@H](CN(C)C(=O)Nc2cccc3ccccc23)[C@@H](C)CN([C@H](C)CO)C(=O)c2cc(NS(=O)(=O)c3cccs3)ccc2O1
COc1ccc(CCN2C(=O)[C@@]3(Cc4ccccc42)c2ccccc2C(=O)N(Cc2ccccc2C(F)(F)F)[C@H]3c2ccc(CO)cc2)cc1
CCn1c(SCC(=O)O)nnc1-c1ccc(OC)cc1
CC(C)(C)[C@H]1C=C(C(=O)NCc2ccccc2)O[C@@H](OCc2ccc(CO)cc2)C1
C[C@@H]1CCCCO[C@@H](CN(C)Cc2ccncc2)[C@@H](C)CN([C@@H](C)CO)C(=O)c2cc(NC(=O)Nc3ccc(F)cc3)ccc2O1
COc1cc(O)cc(C)c1C(=O)OC1C(CO)OC(n2ccc(=O)[nH]c2=O)C1OC(C)=O (centres undefined)
CNC[C@@H]1Oc2c(NC(=O)C3CCOCC3)cccc2C(=O)N([C@@H](C)CO)C[C@H]1C
O=[N+]([O-])c1ccc(NCCNS(=O)(=O)c2ccc(Br)cc2)c(C(F)(F)F)c1
C[C@H](CO)N1C[C@H](C)[C@H](CN(C)C(=O)NC2CCCCC2)Oc2c(NC(=O)c3nc4ccccc4s3)cccc2C1=O
C[C@@H]1CCCCO[C@@H](CN(C)C(=O)Cc2ccccc2)[C@H](C)CN([C@@H](C)CO)C(=O)c2cc(NC(=O)Nc3ccc(F)cc3)ccc2O1
C=C1C(=C/C=C2\CCC[C@]3(C)[C@@H]([C@H](C)CCCC(C)(C)O)CC[C@@H]23)C[C@@H](O)C[C@@H]1O
OC(CCCN1CCN(c2ncc(F)cn2)CC1)c1ccc(F)cc1 (centres undefined)
C[C@@H]1CN([C@H](C)CO)C(=O)Cc2cc(NC(=O)NC3CCCCC3)ccc2O[C@H]1CN(C)S(=O)(=O)c1ccc(Cl)cc1
C[C@@H]1CN([C@H](C)CO)C(=O)c2cccc(NC(=O)Nc3cccc4ccccc34)c2O[C@@H]1CN(C)C(=O)Nc1cccc2ccccc12
CC(Oc1ccccc1)C(=O)N[C@@H]1C(=O)N2[C@@H]1SC(C)(C)[C@@H]2C(=O)O (some centres undefined)
C[C@@H]1CCCCO[C@H](CN(C)Cc2ccccc2)[C@H](C)CN([C@@H](C)CO)C(=O)c2cc(NS(=O)(=O)c3ccccc3)ccc2O1
CCN(CCCCOC(=O)c1ccc(OC)c(OC)c1)C(C)Cc1ccc(OC)cc1 (centres undefined)
C[C@H](CO)N1C[C@H](C)[C@@H](CN(C)S(=O)(=O)c2ccc(Cl)cc2)Oc2ccc(NS(=O)(=O)c3cccs3)cc2CC1=O
C[C@H](CO)N1C[C@H](C)[C@H](CN(C)S(=O)(=O)c2cn(C)cn2)Oc2ccc(N(C)C)cc2C1=O
O=C(C1=C[C@H](C2CC2)C[C@H](OCc2ccc(CO)cc2)O1)N1CCN(Cc2ccccc2)CC1
C[C@H](CO)N1C[C@H](C)[C@@H](CN(C)Cc2ccncc2)Oc2ccc(NC(=O)Nc3ccccc3)cc2C1=O
C[C@@H]1CN([C@H](C)CO)C(=O)c2cccc(NC(=O)c3ccncc3)c2O[C@@H]1CN(C)S(=O)(=O)c1cn(C)cn1
C[C@H]1CN([C@@H](C)CO)C(=O)Cc2cc(NC(=O)Nc3ccc4c(c3)OCO4)ccc2O[C@H]1CN(C)CC1CC1
O=C(O)CCC(=O)Nc1ccc(-c2nc3ccccc3o2)cc1
O=C(NCc1ccco1)c1nc2ncccn2n1
Cc1ccc(N(C(=O)COc2ccccc2[N+](=O)[O-])C2C=CS(=O)(=O)C2)cc1 (centres undefined)
COC(=O)C(C)N(C(=O)c1ccccc1[N+](=O)[O-])c1c(C)cccc1C (centres undefined)
C[C@@H]1CN([C@H](C)CO)C(=O)c2cc(NC(=O)Nc3ccccc3)ccc2O[C@@H](C)CCCCO[C@@H]1CN(C)Cc1ccncc1
CNC[C@@H]1Oc2ccc(NC(=O)Nc3ccc4c(c3)OCO4)cc2C(=O)N([C@H](C)CO)C[C@@H]1C
C[C@H](CO)N1C[C@H](C)[C@H](CN(C)C)Oc2c(NS(=O)(=O)c3ccc(Cl)cc3)cccc2C1=O
C=CCNC(=O)[C@H]1[C@@H]2C(=O)O[C@@H](c3ccccc3)[C@@H](c3ccccc3)N2[C@@H](c2ccccc2OCCO)[C@]12C(=O)N(C(=O)OCCOC)c1ccc(C#Cc3ccc(OC)cc3)cc12
CO[C@H]1C(=O)c2c(O)c(CC=C(C)C)c(O)c(CC=C(C)C)c2O[C@@H]1c1ccc(O)cc1
Cc1noc(C)c1S(=O)(=O)Nc1ccc2c(c1)C(=O)N([C@H](C)CO)C[C@H](C)[C@H](CN(C)C(=O)CCC(F)(F)F)OCCCC[C@H](C)O2
C[C@@H]1CCCCO[C@@H](CN(C)C)[C@@H](C)CN([C@H](C)CO)C(=O)c2cc(NC(=O)c3ccncc3)ccc2O1
O=c1c(-c2ccc(O[C@@H]3O[C@H](CO)[C@@H](O)[C@H](O)[C@H]3O)cc2)coc2c([C@@H]3O[C@H](CO)[C@@H](O)[C@H](O)[C@H]3O)c(O)cc(O)c12
N#Cc1cccc(CSc2nnc(CCCO)n2-c2ccccc2)c1
OCc1nc2ccccc2n1CCOc1cccc(Cl)c1
Cc1noc(C)c1NC(=O)Nc1ccc2c(c1)C(=O)N([C@@H](C)CO)C[C@@H](C)[C@H](CN(C)C)O2
C[C@@H]1CN([C@H](C)CO)C(=O)c2cc(NC(=O)Nc3ccc4c(c3)OCO4)ccc2O[C@@H]1CN(C)Cc1ccc(C(F)(F)F)cc1
Oc1cc(O)c2c(c1)OC(c1ccc(O)c(O)c1)C(O)C2 (centres undefined)
C[C@H]1CCCCO[C@@H](CN(C)Cc2ccccc2)[C@@H](C)CN([C@@H](C)CO)C(=O)c2cc(NC(=O)CCCN(C)C)ccc2O1
C[C@@H]1CN([C@@H](C)CO)C(=O)c2cc(NC(=O)Nc3ccc4c(c3)OCO4)ccc2O[C@@H]1CN(C)C(=O)Nc1ccc2c(c1)OCO2
C=CCn1c(SCc2nc3ccccc3[nH]2)nnc1-c1ccccc1
COc1ccc(S(=O)(=O)N2CCN(c3ccccn3)CC2)cc1N(C)S(=O)(=O)c1ccccc1
Cc1ccc(NC(=O)C(C)N(c2ccc(Cl)cc2)S(C)(=O)=O)c(C)c1 (centres undefined)
COc1ccc(NC(=O)Nc2nn(Cc3ccc(Cl)cc3Cl)cc2Br)cc1OC
C[C@@H]1CCCCO[C@@H](CN(C)C(=O)NC2CCCCC2)[C@H](C)CN([C@H](C)CO)C(=O)c2cc(NS(=O)(=O)c3ccc(Cl)cc3)ccc2O1
Cc1cc(OCC(=O)Nc2ccccc2C(N)=O)cc(C)c1Br
COc1c(Br)cc2c(cc(C)n2-c2ccccc2)c1OCC(O)CNC(C)C (centres undefined)
COc1ccc(S(=O)(=O)N(C)C[C@H]2Oc3c(NC(=O)NC4CCCCC4)cccc3C(=O)N([C@@H](C)CO)C[C@@H]2C)cc1
C[C@@H]1CN([C@@H](C)CO)C(=O)c2cc(NS(C)(=O)=O)ccc2O[C@@H]1CN(C)C(=O)Nc1ccc(F)cc1
Cc1ccc(C(=O)C2C(=O)C(=O)N(Cc3cccnc3)C2c2ccc(Cl)c(Cl)c2)o1 (centres undefined)
CC1(C)CC[C@]2(C(=O)O[C@@H]3O[C@H](CO)[C@@H](O)[C@H](O)[C@H]3O)CC[C@]3(C)C(=CCC4[C@@]5(C)CC[C@H](O[C@@H]6O[C@H](C(=O)O)[C@@H](O[C@@H]7OC[C@H](O)[C@H](O)[C@H]7O)[C@H](O)[C@H]6O)C(C)(C)C5CC[C@]43C)C2C1 (some centres undefined)
C[C@@H]1CN([C@@H](C)CO)C(=O)Cc2cc(NS(C)(=O)=O)ccc2O[C@@H]1CN(C)Cc1ccc2c(c1)OCO2
CCOC(=O)c1c(CN2CCOCC2)nc2c3ccccc3ccn12
C[C@H](CO)N1C[C@H](C)[C@@H](CN(C)S(=O)(=O)c2cccs2)Oc2ccc(NC(=O)Nc3cccc4ccccc34)cc2CC1=O
C[C@H]1CCCCO[C@@H](CN(C)C(=O)c2ccccc2)[C@@H](C)CN([C@@H](C)CO)C(=O)c2cc(NS(=O)(=O)c3cccs3)ccc2O1
O=C(CS(=O)(=O)c1ccccc1)Nc1ccc2c(c1)OCCO2
COc1ccc(NC(=S)NCc2cc(C)n(C)n2)cc1OC
COC(=O)c1ccccc1NC(=O)CNS(=O)(=O)c1cc(Cl)ccc1Cl
Cc1ccc(-n2c(SCC(=O)Nc3ccc(F)c(F)c3)nnc2-c2ccccn2)cc1
CN(C)c1nc(Nc2nc3ccccc3[nH]2)nc(N(C)C)n1
COc1ccc(-c2oc3cc(OC)ccc3c2C(=O)c2ccc(C#N)cc2)cc1
Cc1noc(C)c1S(=O)(=O)Nc1ccc2c(c1)C(=O)N([C@@H](C)CO)C[C@@H](C)[C@@H](CN(C)C)O2
C[C@@H]1CCCCO[C@@H](CN(C)C(=O)c2ccccc2)[C@H](C)CN([C@@H](C)CO)C(=O)c2cc(NS(=O)(=O)c3cn(C)cn3)ccc2O1
COc1ccc(NC(=O)Nc2ccc3c(c2)C(=O)N([C@@H](C)CO)C[C@@H](C)[C@H](CN(C)S(=O)(=O)c2cccs2)O3)cc1

outcome, active:
O=C(NCc1ccccc1)C1=C[C@@H](C2CCCCC2)C[C@@H](OCc2ccc(CO)cc2)O1
